The text below walks through data of PubChem BioAssay (Tox21).

Molecules are shown by their SMILES. A number with no mark means an inactive call. Inconclusive results are not listed. Activity calls are given as the source filed them. The call rests on the fitted dose curve; in most records, active means well fitted curve in the direction sought with a large enough effect in the repeat runs; inconclusive means weak or mixed curves; inactive means no such curve, though single readings can be large; an effect the other way counts as inactive or inconclusive.

The nature of test [1]: Human pregnane X receptor (PXR) small molecule agonists, qHTS cell viability counter screen (AID 1346977). Further: nearly all actives have a fitted effect of over 50% in size. Further: potency means the concentration at half of the fitted maximal effect. An outline of the steps: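 In each well, the PXR reporter HepG2 line was checked for viability: CellTiter-Fluor reagent added 23hr post-dosing, fluorescence read after 1hr incubation at 37C.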
The nature of test [2]: Caspase-3/7 induction in HepG2 cells by small molecules, qHTS assay (AID 1346978). Further: nearly all actives have a fitted effect of over 15% in size. An outline of the steps: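 Caspase-3/7 induction was measured by Caspase-Glo 3/7 luminescence (30 min, room temperature) after a 17 hr compound exposure of wild-type HepG2 cells seeded at 2,000 per well and pre-incubated 5 hr.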
A general note: qHTS replaces the single test concentration by a dilution series.

The nature of test [3]: Caspase-3/7 induction in CHO-K1 cells by small molecules, qHTS cell viability counter screen (AID 1346979). Further: nearly all actives have a fitted effect of over 35% in size. Further: potency means the concentration at half of the fitted maximal effect. An outline of the steps: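 Following a 5hr settling period, CHO-K1 cells at 1,500 per well received DMSO-dissolved compounds. Cell viability was quantified 16hr later by CellTiter-Fluor fluorescence, measured after 1hr with reagent at 37C.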
Test [4] in a line: Caspase-3/7 induction in CHO-K1 cells by small molecules, qHTS assay (AID 1346980). Further: nearly all actives have a fitted effect of over 15% in size. An outline of the steps: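 Luminescent Caspase-Glo 3/7 read (30min, room temperature) quantified apoptosis induction. Cells were wild-type CHO-K1, treated with compound for 17hr at 37 C and 5% CO2.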
Test [5] in a line: Caspase-3/7 induction in HepG2 cells by small molecules, qHTS cell viability counter screen (AID 1346981). Further: nearly all actives have a fitted effect of over 30% in size. Further: potency means the concentration at half of the fitted maximal effect. A digest of the protocol: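 Cell viability is measured as a cytotoxicity counter screen alongside the Caspase-Glo 3/7 readout in identical wells. Wild-type HepG2 cells are treated with test compounds for 16 hr at 37 C before CellTiter-Fluor addition and a 1-hr incubation.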

Test [6] addresses Nuclear receptor subfamily 1 group I member 2 (Homo sapiens) (UniProt O75469). Put plainly: Human pregnane X receptor (PXR) small molecule agonists, qHTS assay (AID 1346982). Further: nearly all actives have a fitted effect of over 35% in size. Further: potency means the concentration at half of the fitted maximal effect. An outline of the steps:
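Cells: HepG2 stably carrying PXR-Luc. Medium held 5% charcoal-stripped FBS. Compounds in DMSO added after 5 hr plating, incubated 24 hr, then luminescence quantified with ONE-Glo.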

For test [7], the target named is Nuclear receptor subfamily 1 group I member 2 (Rattus norvegicus) (UniProt Q9R1A7). Nature of the test: Rat pregnane X receptor (rPXR) activation by small molecules, qHTS assay (AID 1346983). Further: nearly all actives have a fitted effect of over 20% in size. Particulars: rPXR luciferase reporter cells, One-Glo luminescence, 24 h; max activation: stronger effect = higher value. A digest of the protocol: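 Luminescent readout (One-Glo luciferase, 30 min room temperature) followed 24 hr compound treatment at 37 C of rPXR cells plated 2,000 per well and preincubated 5hr; qHTS format with compounds delivered in DMSO.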
Sequence of Nuclear receptor subfamily 1 group I member 2 (Rattus norvegicus) (Q9R1A7 whole entry, looked up): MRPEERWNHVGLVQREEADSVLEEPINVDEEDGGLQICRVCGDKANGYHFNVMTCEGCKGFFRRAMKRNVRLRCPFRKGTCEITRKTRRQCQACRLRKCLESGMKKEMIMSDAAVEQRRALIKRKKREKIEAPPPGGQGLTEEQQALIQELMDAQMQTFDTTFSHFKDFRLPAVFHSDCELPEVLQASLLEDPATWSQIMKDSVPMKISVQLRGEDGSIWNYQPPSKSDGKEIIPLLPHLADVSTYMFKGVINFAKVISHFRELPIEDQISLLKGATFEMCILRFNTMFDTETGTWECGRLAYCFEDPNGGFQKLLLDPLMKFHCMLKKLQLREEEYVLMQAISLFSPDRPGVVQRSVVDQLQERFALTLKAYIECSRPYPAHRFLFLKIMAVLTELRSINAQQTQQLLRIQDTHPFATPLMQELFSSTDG

Test [8] has as its target Nuclear receptor subfamily 1 group I member 2 (Homo sapiens) (UniProt O75469). Nature of the test: CYP3A4 induction through human pregnane X receptor (PXR) by small molecules, qHTS assay (AID 1346984). Further: nearly all actives have a fitted effect of over 40% in size. A digest of the protocol:
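Quantitative HTS in DPX-2 cells, i.e. HepG2 transfected with PXR response element and CYP3A4-promoter luciferase. Compounds in DMSO incubated 24hr at 37C; then P450-Glo CYP3A4 substrate, 3uM final, 3hr; One-Glo luminescence.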

For test [9] the target is unchanged. Nature of the test: Human pregnane X receptor (PXR) activation by small molecules, qHTS assay (AID 1346985). Further: nearly all actives have a fitted effect of over 40% in size. An outline of the steps:
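DPX-2 cells (HepG2 co-transfected with a PXR response element and a CYP3A4-promoter luciferase construct) were seeded at 2,000 per well, rested 5 hr at 37C, then exposed to DMSO-dissolved compounds for 24 hr. Activation was read as luciferase luminescence.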

For test [10], the target named is Cytochrome P450 2D6 (Homo sapiens) (UniProt P10635). Put plainly: Cytochrome P450 Family 2 Subfamily D Member 6 (CYP2D6) small molecule antagonists: luciferase reporter qHTS assay (AID 1671196). Further: nearly all actives have a fitted effect of over 50% in size. Further: potency means the concentration at half of the fitted maximal effect. A digest of the protocol: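 Enzyme and proluciferin substrate were first combined with test chemical for 10 min at room temperature. Adding NADPH regeneration solution started a 1 h reaction, stopped with luciferin detection reagent and read by luminescence 20 min later.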
Sequence of Cytochrome P450 2D6 (Homo sapiens) (P10635 whole entry, looked up): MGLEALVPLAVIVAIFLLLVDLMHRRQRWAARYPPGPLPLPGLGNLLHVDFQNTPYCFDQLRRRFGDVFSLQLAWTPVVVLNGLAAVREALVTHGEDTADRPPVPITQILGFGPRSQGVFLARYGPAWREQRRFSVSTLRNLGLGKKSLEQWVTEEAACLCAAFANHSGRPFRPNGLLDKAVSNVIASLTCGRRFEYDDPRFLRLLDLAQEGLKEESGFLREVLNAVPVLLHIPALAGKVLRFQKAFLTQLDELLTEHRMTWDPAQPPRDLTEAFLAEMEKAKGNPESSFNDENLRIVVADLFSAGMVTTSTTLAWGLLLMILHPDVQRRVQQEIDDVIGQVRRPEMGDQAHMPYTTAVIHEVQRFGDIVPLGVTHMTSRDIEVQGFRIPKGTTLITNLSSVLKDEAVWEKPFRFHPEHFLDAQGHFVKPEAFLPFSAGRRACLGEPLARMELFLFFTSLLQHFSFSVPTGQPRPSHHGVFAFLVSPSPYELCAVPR
On the technique in general: Reporter assays use an easily measured gene product as a stand-in for the process of interest.
On the % scale 0 is the no-effect control and ±100 the full control effect.

Sequence of Nuclear receptor subfamily 1 group I member 2 (Homo sapiens) (O75469 whole entry, looked up): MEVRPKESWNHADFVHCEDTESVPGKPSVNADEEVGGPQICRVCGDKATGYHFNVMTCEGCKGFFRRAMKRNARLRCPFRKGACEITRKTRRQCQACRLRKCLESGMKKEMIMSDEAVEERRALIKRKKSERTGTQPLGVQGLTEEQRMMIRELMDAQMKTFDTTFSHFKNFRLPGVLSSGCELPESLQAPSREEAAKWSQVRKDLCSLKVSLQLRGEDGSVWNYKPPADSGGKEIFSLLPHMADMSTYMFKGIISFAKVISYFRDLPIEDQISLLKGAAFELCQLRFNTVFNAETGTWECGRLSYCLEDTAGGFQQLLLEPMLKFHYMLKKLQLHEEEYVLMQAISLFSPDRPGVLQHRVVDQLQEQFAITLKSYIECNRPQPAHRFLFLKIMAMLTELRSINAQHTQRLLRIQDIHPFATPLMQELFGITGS

As to `Cc1ccc2c(ccc3ccccc32)c1`, the Potency entry in [1], in test [3], in [4] and in [5] was “inactive” throughout. Further, the outcome in test [2] was inactive. For the same compound, the Potency in test [6] is 54.6 µM (active).

As for `C=Cc1c(C)c2cc3[nH]c(cc4nc(cc5nc(cc1[nH]2)C(C)=C5CCC(=O)O)C(CCC(=O)O)=C4C)c(C)c3C=C`, the Potency was 15 µM (active) in test [1], 21.1 µM (active) in test [3] and 13.3 µM (active) in [5]. In addition, the compound was classed as inactive in test [2]. In addition, the Potency entry in test [4], in test [6], in test [8] and in test [9] was “inactive” each time. For the same compound, the max activation in test [7] is -1.27%.

For `CC(O)C1CCCCC1` (stereo not given), the Potency entry in test [1], in [3], in test [4], in test [5] and in test [6] was “inactive” in each case. Besides, the result in [2] was inactive.

Regarding `Cn1c(N)nc2nc[nH]c2c1=O`, the Potency entry in test [1], in [3], in test [4], in [5] and in [6] was “inactive” throughout. In addition, in [2], the compound was called inactive.

As for `FC(F)(F)C(F)(F)C(F)(F)C(F)(F)C(F)(F)C(F)(F)CCI`, the Potency result in test [1], in [3], in test [4], in [5] and in test [6] was “inactive” throughout. For the same compound, the result in test [2] was inactive.

On to `ClC(Cl)(Cl)c1ccc(C(Cl)(Cl)Cl)cc1`, for which the Potency result in test [1], in [3], in test [4], in [5] and in [6] was “inactive” throughout. Further, the outcome in test [2] was inactive.

For the compound `CC(C(=O)O)c1ccc(C(=O)c2ccccc2)s1` (stereo not given), the Potency entry in test [1], in test [3], in [4], in test [5], in [8] and in [9] was “inactive” in each case. In [10], the Potency entry is “inactive”. Moreover, in test [2], the compound was called inactive. Further, the Potency in test [6] was 15 µM (active). Also, in test [7], the max activation is 13.7%.

`CC(C)NCC(O)COc1ccc(CC(N)=O)cc1` (stereo not given): the Potency result in test [1], in test [3], in [4] and in test [5] was “inactive” in each case. Also, the compound was called inactive in test [2].

For `O=C(c1ccc(O)cc1)c1ccc(O)cc1`, the Potency entry in [1], in test [3], in test [4] and in test [5] was “inactive” each time. In [2], the compound was called inactive. Moreover, in test [6], the Potency is 54.5 µM (active).

As for `O=C(O)C1CCC(C(=O)O)CC1` (stereo not given), the Potency result in test [1], in test [3], in test [4], in test [5] and in test [6] was “inactive” each time. Besides, in test [2], the compound was called inactive.

In the case of `C1=Cc2ccccc2C1`, the Potency result in test [1], in test [3], in [4], in test [5] and in test [6] was “inactive” each time. Besides, the compound was called inactive in test [2].

With `O=C(NN1CCCC1)NS(=O)(=O)c1ccc(Cl)cc1`, the Potency result in test [1], in test [3], in test [4], in test [5], in test [6] and in test [10] was “inactive” throughout. Moreover, in test [2], the compound was called inactive.

Consider `Cc1cccc(Oc2ccccc2)c1`, for which the Potency entry in test [1], in [3], in [4], in [5] and in test [6] was “inactive” each time. For the same compound, the result in test [2] was inactive. The Potency in test [10] is 34.7 µM (active).

Turning to `O=[N+]([O-])c1cccc(Cl)c1Cl`, the Potency result in test [1], in [3], in [4], in test [5], in test [6] and in test [10] was “inactive” in each case. Further, the compound was called inactive in test [2].

Take `C=C(C)C(=O)OCCOc1ccccc1`: the Potency entry in [1], in [3], in test [4], in test [5], in test [6] and in test [10] was “inactive” throughout. Moreover, in [2], the outcome was inactive.

As to `COC(=O)C(C)=O`, the Potency entry in test [1], in [3], in test [4], in [5], in test [6] and in [10] was “inactive” in each case. Moreover, in test [2], the compound was called inactive.

Take `COC(Cc1ccccc1)OC`: the Potency entry in test [1], in test [3], in test [4], in test [5], in test [6] and in test [10] was “inactive” each time. For the same compound, in test [2], the result was inactive.

Take `CC(C)c1cccc(C(C)C)c1NC(=O)NS(=O)(=O)c1cc(C(C)(C)O)co1`: the Potency result in [1], in test [3], in test [4], in test [5], in test [6] and in [10] was “inactive” each time. Moreover, the compound was called inactive in [2].

Turning to `N#Cc1cc2ccccc2c2ccccc12`, the Potency entry in [1], in [3], in test [4], in test [5] and in test [10] was “inactive” each time. Besides, the compound was classed as inactive in test [2]. Also, in test [6], the Potency was 61.4 µM (active).

In the case of `CC(=O)N(CC(=O)N(C)C)c1ccccc1`, the Potency entry in test [1], in [3], in test [4], in [5], in test [6] and in test [10] was “inactive” throughout. The compound was called inactive in test [2].

Consider `C=C(C)C(=O)OCCN(C)C`, for which the Potency result in test [1], in test [3], in test [4], in test [5], in [6] and in test [10] was “inactive” each time. The call in test [2] was inactive.

Take `N#CCc1cccc(C(F)(F)F)c1`: the Potency result in [1], in test [3], in [4], in [5], in test [6] and in test [10] was “inactive” in each case. Also, in test [2], the call was inactive.

As for `Oc1ccc2c(c1)OCO2`, the Potency entry in test [1], in test [3], in test [4], in test [5] and in [6] was “inactive” throughout. In addition, in test [2], the compound was called inactive. Besides, the Potency in [10] is 39.6 µM (active).

For the compound `CC(C)(C)c1cc(CCC(=O)OCC(COC(=O)CCc2cc(C(C)(C)C)c(O)c(C(C)(C)C)c2)(COC(=O)CCc2cc(C(C)(C)C)c(O)c(C(C)(C)C)c2)COC(=O)CCc2cc(C(C)(C)C)c(O)c(C(C)(C)C)c2)cc(C(C)(C)C)c1O`, the Potency entry in test [1], in [3], in test [4], in test [5], in test [6] and in [10] was “inactive” in each case. The result in [2] was inactive.

For `CCCCCCCCCCCCCCC1CO1` (stereo not given), the Potency entry in test [1], in [3], in test [4], in test [5], in test [6] and in [10] was “inactive” in each case. Further, the compound was classed as inactive in test [2].

Regarding `CC(=O)/C(C)=C/C1C(C)=CCCC1(C)C` (stereo not given), the Potency result in test [1], in test [3], in [4], in test [5], in test [6] and in test [10] was “inactive” each time. Moreover, in test [2], the compound was called inactive.

With `CCc1nn(C2CCCCC2)c2cc(C3(C#N)CCC(C(=O)O)CC3)ccc12` (stereo not given), the Potency is 48.6 µM (active) in test [1], 27.3 µM (active) in test [3], 15.4 µM (active) in [5] and 68.6 µM (active) in test [6]. Besides, in test [2], the call was inactive. For the same compound, the Potency result in test [4] and in test [10] was “inactive” in each case.

Regarding `CC(C)CCCCCCOC(=O)c1ccc(C(=O)OCCCCCCC(C)C)c(C(=O)OCCCCCCC(C)C)c1`, the Potency entry in test [1], in [3], in test [4], in test [5], in test [6] and in test [10] was “inactive” in each case. In addition, the result in [2] was inactive.

With `C1CCC2OC2C1` (stereo not given), the Potency result in test [1], in [3], in test [4], in [5], in test [6] and in [10] was “inactive” throughout. Also, the result in test [2] was inactive.

As for `COc1ccc(OC)c(OC)c1`, the Potency entry in [1], in test [3], in [4], in [5], in [6] and in test [10] was “inactive” throughout. Besides, the outcome in test [2] was inactive.
